Results as given in PubChem BioAssay (NCI).
About 83,000 compounds went through this panel and 20% of them were active in at least one assay; those are over-represented in the sample as a whole.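 Assay: single dose, 48 h. Readout: percent growth (0 = no net growth; negative = cell death). Active: <10.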 Values without a mark were called inactive. Calls of active or inactive are those of the source.

Test system: LOX IMVI melanoma
Assay: NCI-60 one-dose screen, 48 h (100 = growth as untreated, 0 = no growth, -100 = all killed)
Conditions: 10 µM

| Compound | growth |
| --- | --- |
| CCOS(=O)(=O)c1c(C(C)C)cc(C(C)C)cc1C(C)C | 101% |
| CC(C)CCN(CCC(C)C)CC(=O)Nc1ccc(S(=O)(=O)c2ccc(NC(=O)CN(CCC(C)C)CCC(C)C)cc2)cc1 | -78.4% (active) |
| O=C(N/N=C/c1cc([N+](=O)[O-])ccc1O)c1cccc2ccccc12 | 9.69% (active) |
| COc1cc(Cc2cc(-c3ccccc3)n[nH]c2=O)cc(OC)c1OC | 45.5% |
| C1CN(CC2CCC(CN3CCOCC3)O2)CCO1 (stereo not given) | 93.2% |
| Cc1cc(=O)n2nnc3cc(Cl)c(Cl)cc3n12 | 87.3% |
| CC(=O)N[C@H](C(=O)N[C@@H](CCCNC(=N)N)C(=O)N[C@@H](CCCCN)C(=O)N[C@@H](CCCNC(=N)N)C(=O)N[C@]1(C)CCCCCC/C=C\CCC[C@@](C)(C(=O)N[C@@H](CCCNC(=N)N)C(=O)N[C@@H](CCC(=O)O)C(=O)N[C@@H](CC(C)C)C(=O)N[C@H](C(=O)N[C@@H](CCC(=O)O)C(N)=O)C(C)C)NC(=O)[C@H](CCC(N)=O)NC(=O)[C@H](CC(C)C)NC(=O)[C@H](CC(C)C)NC(=O)[C@H](CCCNC(=N)N)NC(=O)[C@H](CCCNC(=N)N)NC(=O)[C@H](CC(C)C)NC1=O)C(C)C | 29.4% |
| Cc1ccc(/C=C2/C(=O)N(C)c3ccc(S(=O)(=O)Nc4ccc(C(C)(C)C)cc4)cc32)s1 | 58.1% |
| CC(=O)[C@H]1CC[C@]2(C)[C@@H]1CC[C@@H]1[C@@]3(C)CC(CCC#N)(CCC#N)C(=O)C(C)(C)[C@@H]3CC[C@]12C | 94.1% |
| O=C(CCn1cnc2c(cc(-c3ccccc3)n2-c2ccccc2)c1=O)Nc1ccc(F)cc1 | 79.4% |
| Cc1c(Cl)cccc1NC(=O)CN1CCOCC1 | 97.4% |
| CC(C)(C)OC(=O)CN1CCc2c(sc3ncnc(N/N=C/c4cccc5ccccc45)c23)C1 | 26.2% |
| CCn1c(SCc2ccc(C)cc2)nnc1-c1nn(-c2ccc(Cl)cc2Cl)c(-c2ccc(Cl)cc2)c1C | 7.19% (active) |
| O=C(Nc1nc(-c2ccccc2)nc2c1sc(=S)n2-c1ccccc1)C(F)(F)F | 84.4% |
| Cc1c[nH]c(=O)n(Cc2nnc(CCC(=O)c3nc4ccccc4[nH]3)o2)c1=O | 35.6% |
| CCCCN(CCCC)C(=O)[C@H](CC)[C@@H]1CC[C@@H](C)[C@@H]([C@H](C)[C@@H](O)[C@@H](C)C(=O)[C@H](CC)C2O[C@]3(C=CC(=O)[C@]4(CC[C@@](C)([C@H]5CC[C@](O)(CC)[C@H](C)O5)O4)O3)[C@H](C)C[C@@H]2C)O1 (stereo not given in full) | 43.5% |
| CCN(CC)CCOc1cccc2c1C(=O)c1ccccc1C2=O | 84.1% |
| COc1cc(OC)c2c(=O)c(O)c(-c3ccccc3)oc2c1 | 59.1% |
| COc1ccc(-c2cc(-c3ccccc3)nc(SCCCC(=O)NO)n2)cc1 | -65.4% (active) |
| COc1cc(-c2nn(-c3ccc(NC(=O)NCCNS(=O)(=O)c4ccc(F)cc4)cc3)cc2-c2ccncc2)ccc1Cl | 1.79% (active) |

| Compound | growth |
| --- | --- |
| Cc1[nH]c2ccccc2c1/C=N/Nc1ncnc2sc3c(c12)CCN(CC(=O)OC(C)(C)C)C3 | 83.6% |
| O=C1CSC(=S)N1/N=C/c1ccc(Cl)s1 | 88.5% |
| O=C(CC(CC(=O)c1ccccc1)c1ccccc1O)c1ccccc1 | 93.5% |
| CCOC(=O)c1cc(C(=O)c2cc(OC)cc(OC)c2)n2nc(C)ccc12 | 48.7% |
| CCCc1cn(CC(=O)Nc2nc3ccccc3s2)nn1 | 96.6% |
| CC(CN(C)C)Oc1ccc(OC(C)CN(C)C)c2c1C(=O)c1ccccc1C2=O (stereo not given) | 27.4% |
| COc1cc(-c2nn(-c3cccc(NC(=O)NCCNC(=O)c4cccc(C(F)(F)F)c4)c3)cc2-c2ccncc2)ccc1Cl | 31.7% |
| Cc1ccc(NCCNCC(C)(C)O)c2c(=O)c3ccc(Cl)cc3sc12 | -92.6% (active) |
| CNS(=O)(=O)Oc1ccc(-c2sc3cc(OS(=O)(=O)NC)ccc3c2C(=O)c2ccc(OCCN3CCCCC3)cc2)cc1 | 32.8% |
| CN(C)CCOc1ccccc1NC1=C(Cl)C(=O)C(Nc2ccccc2OCCN(C)C)=C(Cl)C1=O | -65.7% (active) |
| COc1cc(-c2nn(-c3cccc(NC(=O)CCNc4ccc(N5CCOCC5)cc4)c3)cc2-c2ccncc2)ccc1Cl | 6.71% (active) |
| C=CCSC(CC)(CC)C(=O)NC | 100% |
| Cc1c(Cl)cccc1NC(=O)CCCl | 101% |
| CC(=O)C1N=NCC1c1ccccc1 (stereo not given) | 103% |
| CCN(CC)CCOc1cccc2c1C(=O)c1cccc(OCCN(CC)CC)c1C2=O | 18.2% |
| CC(C)(C)OC(=O)CN1CCc2c(sc3ncnc(N/N=C/c4ccccc4Br)c23)C1 | 53.7% |
| N#CCc1csc(Cc2ccccc2)n1 | 95.9% |
| Clc1ccc(C2=NN=C3C(Cc4ccccc4)=Nc4ccccc4N3C2)cc1 | 65.2% |
| CCN(CC)CC(=O)N(CC)c1ccc(C)c(Cl)c1 | 93.2% |
| COc1cc(-c2csc(NC(=O)Nc3ccc(Cl)c(C(F)(F)F)c3)n2)cc(OC)c1OC | -19.2% (active) |
